# About 4,300 (8.3%) of roughly 52,000 compounds were called active. The sample as a whole holds a higher share of actives than the screen did. Values without a mark were called inactive. No stated cut-off is given here; in the data, active means survival mostly below about 52% (no sharp cut-off); inactive means mostly above about 56%.
# Tested on: DeltatarO mutant
# Test: S. aureus survival, RN4220 and DeltatarO strains – OD600, teichoic acid synthesis inhibitors, primary screen (AID 463173)
# Details: S. aureus RN4220 wild type/DeltatarO growth, OD600, 18 h, hits give low values, screened at 18.75 µg/mL (by protocol)
row,Structure (SMILES),survival
1,CCCC(CCC)C(=O)Nc1ccc(NC(=O)c2ccco2)cc1,98%
2,CCc1nnc(NC(=O)c2nc(SCc3cccc(C)c3)ncc2Cl)s1,5% (active)
3,CCN(Cc1ccccc1)S(=O)(=O)c1cc(Br)cc2c1N(C(=O)C1CC1)CC2,58%
4,COc1ccc(-c2cc(C)no2)cc1S(=O)(=O)N1CCOc2ccccc21,73%
5,N#C/C(=C\c1ccc(-c2ccccc2C(=O)O)o1)c1nc2ccccc2[nH]1,76%
6,CCCCNC(=O)c1cnc2sc(N3CCCCCC3)nn2c1=O,79%
7,CCOc1ccc(CNC(=O)c2cc3oc4ccccc4c3n2C)cc1,95%
8,CCCSc1ncc(Cl)c(C(=O)N2CCN(c3cccc(Cl)c3)CC2)n1,40% (active)
9,COc1ccc(-c2cc(C(F)(F)F)nc(SCC(=O)Nc3ccc(C(C)=O)cc3)n2)cc1,59%
10,Cc1cc(NC(=O)C2CCN(S(=O)(=O)c3ccc(Br)s3)CC2)ccc1Br,79%
11,O=C(Nc1ccc(Cl)cc1)c1cc2nc(-c3ccc4c(c3)OCO4)cc(C(F)(F)F)n2n1,83%
12,O=C(NCCCN1CCN(c2ccc(F)cc2)CC1)c1sc2ncccc2c1-n1cccc1,37% (active)
13,CC(C)C(=O)N1C2CCC1CC(O)(c1ccccc1F)C2 (stereo not drawn),86%
14,Cc1ccc(NC(=O)CSc2nncn3c2cc2sccc23)cc1F,61%
15,COc1cccc(-c2nc(S(=O)(=O)c3ccc(C)cc3)c(N3CCCCC3)o2)c1,47%
16,Cn1c(SCC#N)nc2c(c1=O)C1(CCCCC1)Cc1ccccc1-2,103%
17,COc1ccc(-c2nc3ccccc3o2)cc1NC(=O)c1ccc(-c2cccc(Cl)c2C)o1,58%
18,Cc1cccc(NC(=O)Cn2nc(-c3ccc(Cl)cc3)c3ccccc3c2=O)c1,142%
19,CCOC(=O)c1c(NC(=O)c2ccccc2C)sc2c1CCCC2,12% (active)
20,O=C(NC1CC(=O)N(c2ccc(Cl)cc2)C1)c1ccc2c(c1)OCO2 (stereo not drawn),78%
21,CC(C)N(Cc1nc(-c2ccc(Cl)cc2)no1)C(=O)c1ccco1,68%

row,Structure (SMILES),survival
1,Cc1[nH]c2ccccc2c1C(c1ccccc1)c1ccc(Cl)s1 (stereo not drawn),0% (active)
2,CCOC(=O)c1ccc(NC(=O)C2CCCN(c3ccc(Sc4ccc(C)cc4)nn3)C2)cc1 (stereo not drawn),43%
3,COc1cccc2cc(-c3nc(-c4ccc(C)cc4)c(C)s3)c(=O)oc12,46% (active)
4,O=C(Cn1ncc2c3ccccc3n(Cc3ccc(Cl)cc3)c2c1=O)NCCC1=CCCCC1,89%
5,CSc1ccc(CCNC(=O)c2ccc3c(Cl)c4c(nc3c2)CCCC4)cc1,64%
6,O=C(CN1C(=O)CCc2cc(S(=O)(=O)N3CCOCC3)ccc21)NCc1ccc(F)cc1,93%
7,Cc1ccc(S(=O)(=O)Nc2cc3c(cc2N2CCOCC2)n(C)c(=O)n3C)cc1,90%
8,Cc1cccc(OCC(=O)Nc2cccc(OCc3cc(=O)n4cccc(C)c4n3)c2)c1,109%
9,CCN(C(=O)c1cn(-c2ccc(OC)cc2)c(=O)c2ccccc12)c1cccc(Cl)c1,103%
10,Cc1ccc2[nH]c3c(=O)n(CC(=O)N(C)c4cc(Cl)ccc4C)ncc3c2c1,89%
11,C=Cc1ccc(CSc2nnc(C)n3c2cc2occc23)cc1,42% (active)
12,Cc1ccc(NC(=O)Nc2cccs2)c(C)c1,91%
13,CCC(C)c1ccc(NC(=O)CSc2nncn2N)cc1 (stereo not drawn),76%
14,COc1ccc(OC)c(CNC(=O)c2c3c(nc4ccccc24)C(=O)N(C2CCCCC2)C3)c1,93%
15,CCCOC(=O)c1ccc(NC(=O)Cc2csc(C)n2)cc1,105%
16,CC1CCN(c2ncnc3c2nnn3C)CC1,92%
17,CCOc1cc(C(=O)OCc2cc(=O)n3nc(C4CC4)sc3n2)cc(OCC)c1OCC,79%
18,COCCOC(=O)C1=C(C)N=C2SCCC(=O)N2C1c1ccc(OCc2ccccc2)c(OC)c1 (stereo not drawn),58%
19,COc1ccc(CCNC(=O)CN(c2ccccc2OC)S(=O)(=O)c2ccc(C)cc2)cc1,71%
20,Cc1ccc2nc(Cl)c3cc(C(=O)NC4CCCCCC4)sc3c2c1,102%
21,Cn1c(C(=O)NCc2cccc(F)c2)cc2cc(S(=O)(=O)N3CCCCC3)ccc21,81%

row,Structure (SMILES),survival
1,Cc1ccc(Nc2c(-c3c[nH]c4ccccc34)nc3cc(C)ccn23)cc1,80% (active)
2,O=C(Nc1nnc(S(=O)(=O)N2CCCC2)s1)c1ccccc1F,28% (active)
3,CC(C)Nc1nc(Cl)nc(NCCO)n1,110%
4,Cc1cc2c(cc1S(=O)(=O)CCC(=O)N1CCC(C)CC1)OCC(=O)N2,102%
5,Cc1ccc(CNC(=O)CCSCc2ccccc2F)cc1,78%
6,Cc1ccc2c(=O)cc(C(=O)Nc3c(C(=O)Nc4cccc(Cl)c4)oc4ccccc34)oc2c1,36% (active)
7,CC(C)(C)C(=O)OCc1cc(=O)n2nc(C3CC3)sc2n1,80%
8,O=C(NCCc1csc2nc(-c3ccccc3F)nn12)C(=O)Nc1cc(F)ccc1F,79%
9,Cc1ccc(CN(Cc2ccco2)C(=O)COc2ccc(C)c(C)c2)cc1,68%
10,CSc1nc2sc3c(c2c(=O)n1Cc1ccccc1)CCC(C(C)(C)C)C3 (stereo not drawn),114%
11,CCOC(=O)c1cc2c(=O)n3ccccc3nc2n(CC2CCCO2)c1=NC(=O)c1ccccc1F (stereo not drawn),44% (active)
12,Cc1c(C)n(Cc2ccccc2)c2ccc(C(=O)N3CCN(c4ccccc4)CC3)cc12,99%
13,Cc1ccsc1CN(C(=O)COc1ccc(Cl)cc1)C1CCS(=O)(=O)C1 (stereo not drawn),86%
14,COc1ccc(-c2ccc(CCC(=O)O)n2-c2cc(Cl)ccc2O)cc1,52%
15,Cc1nc(N2CCCC2)ncc1C(=O)Nc1ccc(F)cc1F,90%
16,CCOC(=O)C(C)ON1C(=O)c2ccccc2C1=O (stereo not drawn),86%
17,Cc1ccc(NC(=O)CN2C(=O)COc3ccc(S(=O)(=O)Nc4ccccc4)cc32)c(C)c1,54%
18,O=C(Nc1cccc(F)c1)c1oc2ccccc2c1NC(=O)C12CC3CC(CC(C3)C1)C2,72%
19,CCCCN(CCCC)S(=O)(=O)c1ccc(NC(=O)c2c(-c3ccccc3)noc2C)cc1,60%
20,Oc1ccc(-c2nc(-c3ccccc3)c(-c3ccc(Br)cc3)[nH]2)cc1,-4% (active)
21,COc1ccccc1CNc1ncnc2c1nc1n2CCCC1,80%
